KB-V1 cytotox: qHTS assay for MDR1-selective chemotherapeutics: Primary screen using the drug-selected MDR subline cells KB-V1. KB-V1 MDR cells viability, CellTiter-Glo, 72 h. Potency, µM (titrated, usually from 46.1 µM), hits mostly cytotoxic. actives 3.4% (n = 400,000). AID 1347076, 2019; note: nearly all actives have a fitted effect of over 60% in size
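Potencies derive from concentration-effect curves fitted to normalized luminescence (CellTiter-Glo) of KB-V1 cells treated for 72 h at 37 degrees C in phenol-red-free DMEM containing 10% FBS.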
KB-3-1 cytotox: qHTS assay for MDR1-selective chemotherapeutics: Primary screen using the parental adenocarcinoma cell KB-3-1. KB-3-1 viability, CellTiter-Glo ATP luminescence, 72 h. AID 1347075, 2019. actives 1.4% (n = 400,000). Potency, µM (top dose mostly 46.1 µM), hits mostly cytotoxic; note: nearly all actives have a fitted effect of over 60% in size
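Cytotoxicity measured as CellTiter-Glo luminescence after 72 h at 37 C. Compound titrations were pinned onto drug-naive KB-3-1 parental adenocarcinoma cells grown in DMEM with 10% FBS, and normalized data fitted to concentration-response curves.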
HT1080 IDH1KD tx: qHTS for induction of synthetic lethality in tumor cells producing 2HG: qHTS for the HT-1080-IDH1KD cell line. Potency, µM (highest dose often 46.1 µM), inactives show top-dose activity, negative = toxicity, hits mostly cytotoxic. actives 2% (n = 360,000). HT-1080 IDH1 knockdown viability, ATP luminescence, 48 h;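 note: 0% = DMSO wells and -100% = cell-free medium wells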
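In this qHTS, HT-1080 cells depleted of IDH1 are exposed for 48 h at 37 °C to compound titrations. Toxicity is scored from CellTiter-Glo luminescence, with DMSO as full viability and medium alone as none.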
HT1080NT lethal: qHTS for induction of synthetic lethality in tumor cells producing 2HG: qHTS for the HT-1080-NT fibrosarcoma cell line; HT-1080-NT fibrosarcoma viability, CellTiter-Glo ATP luminescence, 48 h; Potency, µM (doses to about 46.1 µM), without a hit: at the highest dose activity, negative = less viability, usual class: cytotoxic; actives 1.6% (n = 360,000);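 note: NT is the 2HG producing partner of a matched IDH1 knockdown line; 0% = DMSO-treated cells and -100% = media-only wells without cells; nearly all actives have a fitted effect of over 55% in size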
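A 48-hour cytotoxicity screen used HT-1080-NT cells plated 2 hours before compound delivery. ATP-based CellTiter-Glo luminescence measured viability, normalized to DMSO and no-cell controls.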
Active calls of the source: *; i = inactive; ? = inconclusive; / = no result given; ! = not active in a repeat; [ ] = another dose, or the depositor's remark. Rows were chosen to be rich in hits. Some 5.7% of all compounds tested hit in one or more screens of this group. Calls come from the whole dose curve; as a rule, active = well fitted curve in the direction sought with a large enough effect; inconclusive = small, poorly fitted or top-dose-only effect, or another doubt; inactive = no such curve, though single readings can be large; an effect the other way counts as inactive or inconclusive. Unless noted, % is set by controls: 0 for no effect and ±100 for the full control effect; potency is the fitted concentration of half-maximal effect.

SMILES	KB-V1 cytotox	KB-3-1 cytotox	HT1080 IDH1KD tx	HT1080NT lethal
COc1ccc2c(=O)n3nc(Nc4cccc(N5CCN(C)CC5)c4)sc3nc2c1	i	i	/	/
COc1cc(NCCCC(C)N)c2ncccc2c1 (stereo not drawn)	i	?	20.6µM*	20.6µM*
Cc1cc(C)c(NC(=O)Cn2c(=O)n(CCC(=O)N3CCc4ccccc4C3)c(=O)c3ccccc32)c(C)c1	?	i	/	/
COc1ccc2nc(NC(=O)c3cc(C)oc3C)sc2c1	?	?	-21.4%	-17.5%
CCc1ccc2nc(N(CCN(CC)CC)C(=O)c3cccs3)sc2c1	i	i	/	/
O=C(CCc1c[nH]c2ccccc12)N1CCN(c2ccc(O)cc2)CC1	?	i	13µM*	?
N#CCSc1nc(Nc2ccc3c(c2)OCO3)c2ccccc2n1	14.6µM*	i	-21.9%	?
CCc1ccc2oc(C(=O)Nc3cc(Cl)ccc3OC)cc(=O)c2c1	i	i	/	/
COc1ccc(NC(=O)C2=C(C)Nc3nc(SCc4ccc(Cl)cc4)nn3C2c2cccc(OC)c2OC)cc1 (stereo not drawn)	i	i	/	/
CCOC(=O)c1c(NC(=O)C(=O)N/N=C(\C)c2ccc(OC)cc2)sc2c1CCCCC2	3.26µM*	i	15.7%	7.6%
COc1ccccc1C=NN=C(NN=Cc1ccccc1OC)NN=Cc1ccccc1OC	20.6µM*	?	?	?
O=C(NNc1cc(Cl)cc(Cl)c1)c1sccc1Cl	/	/	-14.6%	-25.7%
O=C(COc1ccc([N+](=O)[O-])cc1)N(Cc1ccccc1)Cc1ccccc1	18.4µM*	i	-22.2%	-20.7%
CC1CCC2(CC1)NC(=S)N(C(C)(C)C)N2 (stereo not drawn)	i	i	2.5%	3.3%
C/C(=N\Nc1nc(C)cc(-c2ccccc2)n1)c1ccccc1	6.51µM*	i	?	-28.5%
Cc1ccccc1OCCN1C(=O)NC2(CCc3ccccc32)C1=O (stereo not drawn)	23.1µM*	i	-11.5%	-17.5%
Cc1ccc(C(=O)CN2/C(=C(\O)c3ccccc3)C(=O)c3ccccc3S2(=O)=O)c(C)c1	2.31µM*	?	?	?
COc1ccccc1NC(=O)Cn1c(=O)n(Cc2ccccc2)c(=O)c2ccccc21	i	i	/	/
CCOC(=O)c1c(NC(=O)COc2ncnc3sccc23)sc2c1CCC2	3.26µM*	i	?	?
CC(NC(=O)c1ccc(F)cc1)c1nc2ccccc2n1Cc1ccccc1F (stereo not drawn)	2.06µM*	i	?	-15.2%
CCOc1ccc(S(=O)(=O)N2CC(=O)Nc3ccccc32)cc1	?	?	11.6µM*	?
COc1ccccc1CNC(=O)C1CCN(S(=O)(=O)c2ccc3c(c2)NC(=O)CO3)CC1	i	i	0.4%	1.0%
COc1cc(C2c3cc4c(cc3C3OC(=O)C2C3CO)OCO4)cc(OC)c1OC (stereo not drawn)	0.206µM*	?	0.0164µM*	0.0103µM*
O=C(Nc1ccccc1N1CCOCC1)c1ccccc1NS(=O)(=O)c1ccc(F)c(F)c1	?	?	?	18.4µM*
O=C(Nc1ccnn1C1CCN(Cc2cccc(O)c2)CC1)C1CCCC1	i	i	-10.1%	2.9%
SMILES	KB-V1 cytotox	KB-3-1 cytotox	HT1080 IDH1KD tx	HT1080NT lethal
COc1ccc(-c2cc(NC(C)=O)c3ncc(-c4ccc(OC)c(OC)c4)n3c2)cc1OC	11.6µM*	?	?	?
CCOc1ccc(/C=N/NC(=O)c2[nH]c3ccc(C)cc3c2C)cc1	i	i	-12.4%	-7.1%
CCOc1ccc(NC(=O)N2CCC(c3ccc(C)cc3)C2)cc1 (stereo not drawn)	20.6µM*	i	-2.2%	6.1%
Cc1ccc(NC(=O)CN(c2ccc(Cl)cc2)S(=O)(=O)c2cc([N+](=O)[O-])ccc2Cl)cc1	?	?	-19.8%	-18.1%
CC(NC(=O)CC(c1ccccc1)c1cc(Cl)ccc1O)c1ccccc1 (stereo not drawn)	20.6µM*	?	?	-14.9%
Cc1cccc(NC(=O)c2ccccc2O)c1C	16.4µM*	i	-18.1%	?
COc1cccc(-c2cn3nc4c(nc3n2)CCCC4)c1	?	18.4µM*	16.4µM*	?
O=C(NC1CCCCCC1)c1cc(S(=O)(=O)N2CCOCC2)ccc1N1CCCCC1	8.2µM*	?	?	?
Nc1cc(S(=O)(=O)Nc2ccc(Cl)cc2)ccc1N1CCOCC1	?	23.1µM*	-12.4%	?
Cc1nnn(-c2nonc2N)c1C(=O)N/N=C/c1cccc2ccccc12	i	i	8.4%	17.8%
O=C(CN1CCN(c2cccc(C(F)(F)F)c2)CC1)Nc1cccc(C(F)(F)F)c1	i	i	-20.1%	-26.3%
COc1ccccc1NC(=O)c1nnn(Cc2ccccc2)c1NC(=O)C(F)(F)F	20.6µM*	18.4µM*	-17.7%	-0.3%
Cn1cnc2c1c(=O)n(Cc1cccc(Br)c1)c(=O)n2C	i	i	-17.4%	1.1%
COn1c2c(c3c4nonc4ccc31)CCCC2	18.4µM*	i	?	-4.5%
Cc1cccc(/C=C2/S/C(=N/N=C3\CC4CCC3(C)C4(C)C)NC2=O)c1 (stereo not drawn)	20.6µM*	?	-2.1%[9.24 µM]	-2.5%
COc1ccccc1N1CCN(S(=O)(=O)c2cccs2)CC1	i	i	0.6%	-0.2%[9.24 µM]
Cc1ccc2nc3c(cc(C#N)c(=O)n3-c3nnc(SCc4ccc(F)cc4)s3)c(=O)n2c1	i	i	/	/
CCOC(=O)N1CCN(C(c2ccnc3ccccc23)c2nnnn2-c2ccc3c(c2)OCCO3)CC1 (stereo not drawn)	18.4µM*	?	?	?
CC(=O)c1ccc(NC2=NS(=O)(=O)c3ccccc32)cc1	?	i	/	/
O=C(Nc1ccc(Cl)c(-c2nc3ccccc3o2)c1)c1cccc2c(Cl)cccc12	i	i	/	/
COc1cccc(OC)c1C(=O)Nc1nc2c(s1)CCc1ccccc1-2	i	i	/	/
CCOC(=O)c1ccc(NC(=O)C(Cc2ccccc2)NS(=O)(=O)c2ccc(Br)s2)cc1 (stereo not drawn)	i	i	/	/
Cc1cc(C)c2nc(Cl)c(CN(Cc3ccco3)C(=O)Nc3ccccc3C)cc2c1	i	i	5.62µM*	5.01µM*
